# This is part of a sample that, as a whole, favours compounds with a hit. Of some 79,000 tested, about 15% had one in any assay. Values without a mark were called inactive. Active and inactive are the calls of the source. Rule as the data show it: active = growth inhibition above about 70%; inactive = the rest.
# Tests used:
# [1] = NCI Yeast Anticancer Drug Screen. Data for the rad52 strain (AID 147);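 also: 0% = growth of vehicle-treated control cultures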; details: S. cerevisiae rad52 mutant growth inhibition, active compounds read high
# Method in brief: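 Screen used a yeast mutant impaired in DNA repair. After compound exposure, growth was measured. Values reflect inhibition compared with vehicle-treated cells.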
# [2] = NCI Yeast Anticancer Drug Screen. Data for the wt1 strain (AID 149);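 also: 0% = growth of vehicle-treated wt1 cultures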; details: S. cerevisiae wt1 strain (SPY 50644) growth inhibition, active compounds read high
# Method in brief: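 Each compound is tested on wt1 yeast and the loss of growth versus vehicle gives the inhibition value.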
# [3] = NCI Yeast Anticancer Drug Screen. Data for the rad50EPP+ strain (AID 151);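 also: 0% = growth of vehicle-treated control cultures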; details: S. cerevisiae rad50 mutant strain, active compounds read high
# Method in brief: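 Exposing the rad50EPP+ strain to each compound, growth was compared with vehicle-only cultures to give inhibition.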
# [4] = NCI Yeast Anticancer Drug Screen. Data for the mgt1 strain (AID 153); details: S. cerevisiae mgt1 mutant growth inhibition, active compounds read high
# Method in brief: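 Genetically defined yeast (mgt1) treated with compound; inhibition of growth expressed against vehicle-treated controls.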
# [5] = NCI Yeast Anticancer Drug Screen. Data for the rad50 strain (AID 155);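 also: 0% = growth of vehicle-only cultures of the same strain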; details: S. cerevisiae rad50 strain growth inhibition, active compounds read high
# Method in brief: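 Vehicle-treated cultures provide the reference for the growth inhibition reported for compound-exposed, repair-deficient yeast.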
# [6] = NCI Yeast Anticancer Drug Screen. Data for the mec2-1 strain (AID 157); details: S. cerevisiae mec2-1 strain, active compounds read high
# Method in brief: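 Readout is yeast growth inhibition, normalised to vehicle-treated controls, in the mec2-1 strain exposed to compound.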
# [7] = NCI Yeast Anticancer Drug Screen. Data for the rad14 strain (AID 159);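 also: 0% = growth of vehicle-treated control cultures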; details: S. cerevisiae rad14 strain growth inhibition, active compounds read high
# Method in brief: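 Inhibition of growth is reported for a repair-deficient yeast mutant following compound treatment, calculated relative to cultures that received vehicle.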
# [8] = NCI Yeast Anticancer Drug Screen. Data for the sgs1 mgt1 strain (AID 161);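 also: 0% = growth of cultures given vehicle only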; details: S. cerevisiae sgs1 mgt1 strain, active compounds read high
# Method in brief: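 Percent growth inhibition was derived by comparing compound-exposed mutant yeast with vehicle-exposed cultures. The strain carries alterations in DNA damage repair.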
# [9] = NCI Yeast Anticancer Drug Screen. Data for the CLN2oe strain (AID 163);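 also: 0% = growth of vehicle-only control cultures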; details: S. cerevisiae CLN2oe strain, active compounds read high
# Method in brief: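 Values reflect how much compound exposure reduced yeast growth, referenced to vehicle-exposed cells. Assay organism is a strain with a defined genetic change affecting cell-cycle control.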
# [10] = NCI Yeast Anticancer Drug Screen. Data for the cln2 rad14 strain (AID 165);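 also: 0% = growth equal to vehicle treated cultures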; details: S. cerevisiae cln2 rad14 strain, active compounds read high
# Method in brief: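 Relative to vehicle controls, growth inhibition of compound-treated cln2 rad14 yeast was recorded.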
# [11] = NCI Yeast Anticancer Drug Screen. Data for the bub3 strain (AID 167); details: S. cerevisiae bub3 mutant strain, active compounds read high
# Method in brief: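 Mutant yeast screening strain plus compound; vehicle-treated cultures serve as the 0% inhibition reference.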
# [12] = NCI Yeast Anticancer Drug Screen. Data for the wt2 strain (AID 169); details: S. cerevisiae wt2 strain growth inhibition, active compounds read high
# Method in brief: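 Values express reduction in yeast growth under compound treatment, referenced to vehicle-treated cells.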
# [13] = NCI Yeast Anticancer Drug Screen. Data for the mlh1 strain (AID 171);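 also: 0% = growth of vehicle-treated control cultures of the same strain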; details: S. cerevisiae mlh1 strain growth inhibition, active compounds read high
# Method in brief: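 Steps: expose the defined-mutant yeast strain to compound; expose a parallel culture to vehicle; measure growth; express compound effect as inhibition relative to the vehicle culture.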
# [14] = NCI Yeast Anticancer Drug Screen. Data for the sgs1 strain (AID 173);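 also: 0% = growth of vehicle-only control cultures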; details: S. cerevisiae sgs1 mutant, active compounds read high
# Method in brief: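 Treat defined-mutant yeast with compound; measure growth; calculate inhibition relative to vehicle-treated cells.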
# [15] = NCI Yeast Anticancer Drug Screen. Data for the mlh1 rad18 strain (AID 175); details: S. cerevisiae mlh1 rad18 strain growth inhibition, active compounds read high
# Method in brief: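 Test agents were incubated with a yeast strain of defined genotype (DNA damage repair defect). Inhibition of growth was derived by comparison with vehicle-exposed cultures.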
# [16] = NCI Yeast Anticancer Drug Screen. Data for the rad18 strain (AID 177); details: S. cerevisiae rad18 mutant growth inhibition, active compounds read high
# Method in brief: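 A genetically defined yeast mutant impaired in DNA damage repair was treated with test compounds, then its growth was measured against cultures receiving vehicle alone.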
# [17] = at 5.0 µM (retest, dose inferred, filed as 0.5)
# [18] = at 50.0 µM (retest, dose inferred, filed as 5.0)
structure (smiles),measurement,setting,value
COc1ccccc1/C=C1\Sc2scc(-c3cccc([N+](=O)[O-])c3)[n+]2C1=O,growth inhibition,[1]; at 1.2 µM,31%
same,growth inhibition,[1]; at 3.7 µM,80% (active)
same,growth inhibition,[1]; at 11.0 µM,98% (active)
same,growth inhibition,[1]; at 33.0 µM,97% (active)
same,growth inhibition,[1]; at 100.0 µM,93% (active)
same,growth inhibition,[2]; at 1.2 µM,33%
same,growth inhibition,[2]; at 3.7 µM,91% (active)
same,growth inhibition,[2]; at 11.0 µM,99% (active)
same,growth inhibition,[2]; at 33.0 µM,98% (active)
same,growth inhibition,[2]; at 100.0 µM,94% (active)
same,growth inhibition,[3]; at 1.2 µM,11%
same,growth inhibition,[3]; at 3.7 µM,80% (active)
same,growth inhibition,[3]; at 11.0 µM,95% (active)
same,growth inhibition,[3]; at 33.0 µM,96% (active)
same,growth inhibition,[3]; at 100.0 µM,88% (active)
same,growth inhibition,[4]; at 1.2 µM,63%
same,growth inhibition,[4]; at 3.7 µM,98% (active)
same,growth inhibition,[4]; at 11.0 µM,99% (active)
same,growth inhibition,[4]; at 33.0 µM,94% (active)
same,growth inhibition,[4]; at 100.0 µM,91% (active)
same,growth inhibition,[5]; at 1.2 µM,47%
same,growth inhibition,[5]; at 3.7 µM,93% (active)
same,growth inhibition,[5]; [17],12%
same,growth inhibition,[5]; at 11.0 µM,98% (active)
same,growth inhibition,[5]; at 33.0 µM,92% (active)
same,growth inhibition,[5]; [18],96% (active)
same,growth inhibition,[5]; at 50.0 µM,85.7% (active)
same,growth inhibition,[5]; at 100.0 µM,91% (active)
same,growth inhibition,[6]; at 1.2 µM,67%
same,growth inhibition,[6]; at 3.7 µM,98% (active)
same,growth inhibition,[6]; [17],16%
same,growth inhibition,[6]; at 11.0 µM,99% (active)
same,growth inhibition,[6]; at 33.0 µM,96% (active)
same,growth inhibition,[6]; [18],96% (active)
same,growth inhibition,[6]; at 50.0 µM,89.1% (active)
same,growth inhibition,[6]; at 100.0 µM,90% (active)
same,growth inhibition,[7]; at 1.2 µM,28%
same,growth inhibition,[7]; at 3.7 µM,90% (active)
same,growth inhibition,[7]; at 11.0 µM,99% (active)
same,growth inhibition,[7]; at 33.0 µM,97% (active)
same,growth inhibition,[7]; at 100.0 µM,94% (active)
same,growth inhibition,[8]; [17],46%
same,growth inhibition,[8]; [18],98% (active)
same,growth inhibition,[8]; at 50.0 µM,89.3% (active)
same,growth inhibition,[9]; at 1.2 µM,46%
same,growth inhibition,[9]; at 3.7 µM,82% (active)
same,growth inhibition,[9]; at 11.0 µM,99% (active)
same,growth inhibition,[9]; at 33.0 µM,97% (active)
same,growth inhibition,[9]; at 100.0 µM,95% (active)
same,growth inhibition,[10]; [17],15%
same,growth inhibition,[10]; [18],96% (active)
same,growth inhibition,[10]; at 50.0 µM,87.6% (active)
same,growth inhibition,[11]; at 1.2 µM,70% (active)
same,growth inhibition,[11]; at 3.7 µM,96% (active)
same,growth inhibition,[11]; [17],92% (active)
same,growth inhibition,[11]; at 11.0 µM,99% (active)
same,growth inhibition,[11]; at 33.0 µM,95% (active)
same,growth inhibition,[11]; [18],95% (active)
same,growth inhibition,[11]; at 50.0 µM,83.8% (active)
same,growth inhibition,[11]; at 100.0 µM,84% (active)
same,growth inhibition,[12]; at 1.2 µM,18%
same,growth inhibition,[12]; at 3.7 µM,59%
same,growth inhibition,[12]; at 11.0 µM,98% (active)
same,growth inhibition,[12]; at 33.0 µM,98% (active)
same,growth inhibition,[12]; at 100.0 µM,95% (active)
same,growth inhibition,[13]; at 1.2 µM,34%
same,growth inhibition,[13]; at 3.7 µM,89% (active)
same,growth inhibition,[13]; at 11.0 µM,99% (active)
same,growth inhibition,[13]; at 33.0 µM,97% (active)
same,growth inhibition,[13]; at 100.0 µM,90% (active)
same,growth inhibition,[14]; at 1.2 µM,34%
same,growth inhibition,[14]; at 3.7 µM,89% (active)
same,growth inhibition,[14]; at 11.0 µM,99% (active)
same,growth inhibition,[14]; at 33.0 µM,97% (active)
same,growth inhibition,[14]; at 100.0 µM,90% (active)
same,growth inhibition,[15]; [17],13%
same,growth inhibition,[15]; [18],96% (active)
same,growth inhibition,[15]; at 50.0 µM,89.2% (active)
same,growth inhibition,[16]; at 1.2 µM,14%
same,growth inhibition,[16]; at 3.7 µM,82% (active)
same,growth inhibition,[16]; at 11.0 µM,98% (active)
same,growth inhibition,[16]; at 33.0 µM,96% (active)
same,growth inhibition,[16]; at 100.0 µM,93% (active)
